# Screening data deposited in PubChem BioAssay by Broad Institute.
# In the library only some 3.3% were active in any assay of this set; here they are far more common.
# SIRT5 inh – sirtuin-5 (human) deacylase inhibition; Q9NXA8; Purified SirT5, succinyl-peptide AMC, trypsin-coupled fluorescence; actives 1.1% (n = 330,000); inhibition, % at 15 µM; in the data active = inhibition above about 15%
# Target sequence (Q9NXA8 whole entry, looked up): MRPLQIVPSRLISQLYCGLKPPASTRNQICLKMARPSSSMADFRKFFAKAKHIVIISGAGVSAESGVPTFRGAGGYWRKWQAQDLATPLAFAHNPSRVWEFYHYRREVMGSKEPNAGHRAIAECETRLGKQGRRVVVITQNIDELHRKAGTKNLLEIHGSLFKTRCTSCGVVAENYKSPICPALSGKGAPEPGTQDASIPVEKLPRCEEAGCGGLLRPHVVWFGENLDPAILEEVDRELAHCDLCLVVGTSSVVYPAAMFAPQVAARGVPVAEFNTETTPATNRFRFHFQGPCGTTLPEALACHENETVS
# Casp6 inh – blocks human caspase-6 cleavage activity; P55212; purified caspase-6, Z-VEID-R110 cleavage fluorescence; inhibition, % at 12.5 µM; actives 0.53% (n = 350,000); AID 686996;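 active = mean inhibition across replicates at least about 35%, with every replicate also reaching that limit, limit read from the data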;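 note: 0% = median of neutral control wells and 100% = no fluorescence left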
# GSIS activator – primary screen for activators of insulin secretion dependent on glucose, INS-1E cells, GLuc reporter luminescence; INS-1E GLuc reporter insulin secretion, 2-3 h; activation, % at 16.6 µM; actives 0.61% (n = 370,000);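 active = lowest replicate activation of at least 40%, so every replicate reaches that level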;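 note: 0% = median of neutral control wells and 100% = median of IBMX positive control wells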
# ERAP1 inh – inhibitors of human ERAP1 aminopeptidase; AID 652197; recombinant ERAP1, Leu-AMC fluorescence, 60 min; actives 0.15% (n = 340,000); inhibition, % at 10.7 µM;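 active = mean replicate inhibition of at least 30%, or all replicates individually reaching that 30% level; inactive = mean below 30% and not every replicate reaching it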;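 note: 0% = neutral control wells and 100% = L-leucinethiol positive control wells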
# FGF22 binding – FGF22 (human) thermal shift binding; activity (Tm shift, normalised), % at 9.99 µM; actives 1.5% (n = 340,000); recombinant FGF22 thermal shift, SYPRO orange fluorescence; percent of sucrose octasulfate shift, DMSO zero; AID 651658;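 active = mean Tm shift, scaled 0 neutral to 100 positive control, at about 1.3% or above, every replicate too, limit read from the data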
# Target sequence (Q9HCT0 whole entry, looked up): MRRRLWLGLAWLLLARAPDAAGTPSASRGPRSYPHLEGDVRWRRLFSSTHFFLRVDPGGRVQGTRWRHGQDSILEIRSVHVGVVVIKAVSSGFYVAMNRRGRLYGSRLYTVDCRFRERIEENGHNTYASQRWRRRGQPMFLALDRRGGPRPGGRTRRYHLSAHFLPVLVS
# * marks the source's active call; other numbers are inactive results; nt = no result shown.
SMILES,SIRT5 inh,Casp6 inh,GSIS activator,ERAP1 inh,FGF22 binding
CCOc1ncccc1C(=O)Nc1nnc(C)s1,1.8,7.8,24.3,-4.1,-0.2
CCCNC(=O)C[C@H]1CC[C@H]2[C@@H](COc3ccc(NC(=O)NCCC)cc3C(=O)N2C)O1,7.2,nt,11.4,nt,nt
O=C(O)[C@H]1CCCN1C(=O)c1ccccc1N1C(=O)[C@@H]2Cc3c([nH]c4ccccc34)C(c3cccc(Cl)c3)N2C1=O (some centres not stated),4.2,2.3,11.2,7.7,0.3
C[C@H]1CN([C@@H](C)CO)C(=O)c2cc(NC(=O)Cc3cn(C)c4ccccc34)ccc2O[C@H]1CN(C)S(=O)(=O)c1ccccc1,7.2,0.0,-1.1,-1.1,-0.3
O=C(CCCN1C(=O)/C(=C/c2ccco2)SC1=S)Nc1ccccc1C(=O)O,26.5*,61.7*,-5.5,11.7,nt
C[C@H]1CN([C@@H](C)CO)S(=O)(=O)c2ccc(C3=CCCCC3)cc2O[C@@H]1CN(C)Cc1ccccc1F,13.5,-2.7,6.9,-0.4,0.3
S=P(N1CC1)(N1CC1)N1CC1,-1.7,-19.1,nt,52.8*,-0.1
OCCNc1nc(-c2ccccc2)c2cc(Cl)ccc2n1,1.0,2.8,48.3*,-28.8,0.2
Cc1ccc(S(=O)(=O)N[C@@H]2CC[C@H](CCn3cc(C(C)C)nn3)O[C@@H]2CO)cc1,-4.6,32.3,-2.0,1.6,-0.1
COC(=O)c1c(NC(=O)/C=C/C(=O)O)sc(C)c1-c1ccc(C(C)C)cc1,4.7,37.0*,10.3,-0.6,nt
O=C(NNc1cccc(Cl)n1)Nc1ccccc1F,0.3,-0.6,-0.6,3.8,0.2
COC(=O)C[C@@H]1C=C[C@H](NC(=O)Cc2ccccn2)[C@@H](CO)O1,nt,0.7,63.6*,-3.4,41.6
COc1ccccc1N1CCN(C(=O)C(=O)c2c(C)[nH]c3ccccc23)CC1,-1.1,0.1,-9.6,-1.5,-0.3
N/C(=N\OC(=O)COc1ccc(Cl)cc1Cl)c1cccnc1,nt,nt,59.9*,nt,nt
Cc1ccc2c(c1)sc(C)[n+]2CCCS(=O)(=O)[O-],-0.4,1.8,6.4,2.1,43.1*
Cc1ccccc1C(=O)NCCn1cc(SCC(=O)NCC2CCCO2)c2ccccc21 (configuration not stated),-2.5,41.5*,-2.0,-0.9,-0.2
CCCCCCCn1c2c(c(=N)c3c1CCC3)CCCC2,-1.7,1.7,nt,82.8*,0.2
CCCC(C)C(=O)Nc1nc(C)c(-c2csc(Nc3ccc(Cl)cc3)n2)s1 (configuration not stated),31.0*,-0.4,2.0,-1.6,0.1
COCCCNc1nc(-c2ccc(Cl)cc2)nc2ccccc12,-2.9,2.5,5.1,0.9,0.2
COc1ccc(CN(C)C[C@@H]2OCCCC[C@H](C)Oc3ccc(NC(=O)Nc4ccc(C(F)(F)F)cc4)cc3C(=O)N([C@@H](C)CO)C[C@@H]2C)cc1,8.5,-0.6,23.8,-1.3,-1.3
COc1ccc(Nc2cc3n(c(=O)n2)CCc2cc(OC)c(OC)cc2-3)cc1,-0.2,4.5,38.7,1.3,-0.3
O=C(c1ccncc1)N1C[C@@H]2[C@H](c3ccccc31)[C@H](CO)N2C(=O)Nc1ccc(F)cc1,0.7,-0.8,-6.4,-1.5,nt
CCCn1c(NCc2ccc3c(c2)OCO3)nc2ccccc21,0.1,1.1,-18.1,-2.7,0.1
Cc1ccc(S(=O)(=O)NCCOc2nc(N(C)C)nc(N(C)C)n2)cc1,-0.2,1.4,30.3,-2.2,-0.5
C[C@H]1CN(C)C(=O)c2cc(N(C)C)ccc2O[C@@H]1CN(C)C,nt,nt,7.7,nt,nt
SMILES,SIRT5 inh,Casp6 inh,GSIS activator,ERAP1 inh,FGF22 binding
CN(C)CCCNC(=O)c1ccc(Oc2ccccc2)cc1,-0.1,-181.3,10.7,-1.1,43.6*
O=C(CCS(=O)(=O)c1ccccc1)Nc1cccc(-c2nc3ccccc3s2)c1,0.7,-0.4,-8.1,-0.1,1.1
O=C(Cc1ccccn1)NCC[C@@H]1CC[C@H](NC(=O)CN2CCOCC2)[C@H](CO)O1,-3.4,-1.7,2.1,-2.5,-0.1
Cc1ccc(NC(=O)CSc2sc3c(O)cc(=O)[nH]c3c2C#N)c(F)c1,nt,29.1,4.3,3.4,-0.3
Cc1cccc(NS(=O)(=O)c2ccc(-c3ccc(=O)[nH]n3)o2)c1,1.3,4.9,12.6,1.1,-0.2
CCc1cccc(CC)c1NC(=S)NC(C)c1ccccc1 (configuration not stated),2.7,-0.4,-7.5,0.2,43.9*
COc1ccc(/C=C\c2cc(OC)c(OC)cc2CC[N+](C)(C)C)cc1OC,2.1,-1.1,nt,98.6*,0.5
Cc1ccccc1NCC(=O)N/N=C\c1ccc2c(c1)OCO2,-1.1,0.1,-9.6,-0.8,44.0*
C[C@H]1CN([C@@H](C)CO)S(=O)(=O)c2ccc(C3=CCCC3)cc2O[C@@H]1CN(C)C(=O)C1CC1,nt,nt,-5.0,nt,nt
Cc1noc(C)c1S(=O)(=O)Nc1cccc2c1O[C@@H](CN(C)C(=O)NC1CCCCC1)[C@@H](C)CN([C@H](C)CO)C2=O,0.0,-2.0,-5.5,2.2,0.0
O=C(CC(c1ccccc1)c1ccco1)N1CCOCC1 (configuration not stated),nt,nt,49.4*,nt,nt
On1nnc2ccc(C(F)(F)F)cc21,0.0,-2.1,-7.9,-1.5,43.5*
O=C1C(Cl)=C(O)C2(Cl)C(Cl)=C(Cl)C12Cl (configuration not stated),5.9,3.6,33.1,4.7,1.4*
O=C(Nc1ccccc1)N[C@@H]1CC[C@@H](CCn2cc(C3(O)CCCC3)nn2)O[C@H]1CO,0.2,-1.6,-12.5,0.6,0.0
Cc1ccc(C(=O)/C=C/c2cc(C#N)n(C)c2C)cc1,21.9*,0.2,-22.9,-2.6,-0.2
C=CCc1c(O)c(CC)cc2c(C)cc(=O)oc12,-18.8,0.3,17.8,-84.9,0.1
O=C1Cc2cccc(=O)c(O)c2C(=O)O1,4.6,38.4*,1.0,-0.8,-0.1
O=C(NC(=S)Nc1ccc(NC(=O)c2cccs2)cc1)c1cc2ccccc2o1,nt,nt,74.1*,nt,nt
CC(C)CC#Cc1ccc2c(c1)O[C@H](CN(C)Cc1cccc(F)c1)[C@@H](C)CN([C@H](C)CO)S2(=O)=O,-3.8,-0.4,8.5,1.0,0.2
C[C@H](CO)N1C[C@H](C)[C@H](CN(C)S(=O)(=O)c2ccc(F)cc2)Oc2cc(-c3cccc(F)c3)ccc2S1(=O)=O,12.6,-0.5,1.7,0.6,-0.1
Cc1ccc(S(=O)(=O)Oc2ccccc2)cc1,-3.0,-1.0,17.6,-6.0,0.0
COc1cc2c(cc1OC)C[N+](C)(C)CC2,nt,-2.3,-5.6,64.5*,0.1
